Targets with a hit are over-represented here; the source holds about 8,800 in all. About 0.5% of all pairs of compound and target were hits.
compound: O=C1NC(=O)C(c2cnc3ccccn23)=C1c1cn2c3c(cc(F)cc13)CN(C(=O)N1CCCCC1)CC2; assay: log2 fold change, soluble protein after heating vs DMSO (PISA); higher = thermal stabilisation; K562 lysate, 10 uM; active = over 0.2 and 3.5 SD of the protein, either way, in both replicates (recomputed)
In short: (§1)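 The values are log-two fold changes in thermal stability compared with solvent controls and come from duplicates. They were obtained by TMTpro 16plex LC-MS/MS, with channel sums equalised, on the supernatant after 21,000xg for 90 min. That supernatant came from crude K562 extract at 1 mg/mL protein treated with 10 μM compound for 30 min, heated for 3 min across 48°C-58°C, pooled and brought to 0.5% NP-40 at 4°C.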

Chain of UniProt P41229 (P41229 whole entry, looked up): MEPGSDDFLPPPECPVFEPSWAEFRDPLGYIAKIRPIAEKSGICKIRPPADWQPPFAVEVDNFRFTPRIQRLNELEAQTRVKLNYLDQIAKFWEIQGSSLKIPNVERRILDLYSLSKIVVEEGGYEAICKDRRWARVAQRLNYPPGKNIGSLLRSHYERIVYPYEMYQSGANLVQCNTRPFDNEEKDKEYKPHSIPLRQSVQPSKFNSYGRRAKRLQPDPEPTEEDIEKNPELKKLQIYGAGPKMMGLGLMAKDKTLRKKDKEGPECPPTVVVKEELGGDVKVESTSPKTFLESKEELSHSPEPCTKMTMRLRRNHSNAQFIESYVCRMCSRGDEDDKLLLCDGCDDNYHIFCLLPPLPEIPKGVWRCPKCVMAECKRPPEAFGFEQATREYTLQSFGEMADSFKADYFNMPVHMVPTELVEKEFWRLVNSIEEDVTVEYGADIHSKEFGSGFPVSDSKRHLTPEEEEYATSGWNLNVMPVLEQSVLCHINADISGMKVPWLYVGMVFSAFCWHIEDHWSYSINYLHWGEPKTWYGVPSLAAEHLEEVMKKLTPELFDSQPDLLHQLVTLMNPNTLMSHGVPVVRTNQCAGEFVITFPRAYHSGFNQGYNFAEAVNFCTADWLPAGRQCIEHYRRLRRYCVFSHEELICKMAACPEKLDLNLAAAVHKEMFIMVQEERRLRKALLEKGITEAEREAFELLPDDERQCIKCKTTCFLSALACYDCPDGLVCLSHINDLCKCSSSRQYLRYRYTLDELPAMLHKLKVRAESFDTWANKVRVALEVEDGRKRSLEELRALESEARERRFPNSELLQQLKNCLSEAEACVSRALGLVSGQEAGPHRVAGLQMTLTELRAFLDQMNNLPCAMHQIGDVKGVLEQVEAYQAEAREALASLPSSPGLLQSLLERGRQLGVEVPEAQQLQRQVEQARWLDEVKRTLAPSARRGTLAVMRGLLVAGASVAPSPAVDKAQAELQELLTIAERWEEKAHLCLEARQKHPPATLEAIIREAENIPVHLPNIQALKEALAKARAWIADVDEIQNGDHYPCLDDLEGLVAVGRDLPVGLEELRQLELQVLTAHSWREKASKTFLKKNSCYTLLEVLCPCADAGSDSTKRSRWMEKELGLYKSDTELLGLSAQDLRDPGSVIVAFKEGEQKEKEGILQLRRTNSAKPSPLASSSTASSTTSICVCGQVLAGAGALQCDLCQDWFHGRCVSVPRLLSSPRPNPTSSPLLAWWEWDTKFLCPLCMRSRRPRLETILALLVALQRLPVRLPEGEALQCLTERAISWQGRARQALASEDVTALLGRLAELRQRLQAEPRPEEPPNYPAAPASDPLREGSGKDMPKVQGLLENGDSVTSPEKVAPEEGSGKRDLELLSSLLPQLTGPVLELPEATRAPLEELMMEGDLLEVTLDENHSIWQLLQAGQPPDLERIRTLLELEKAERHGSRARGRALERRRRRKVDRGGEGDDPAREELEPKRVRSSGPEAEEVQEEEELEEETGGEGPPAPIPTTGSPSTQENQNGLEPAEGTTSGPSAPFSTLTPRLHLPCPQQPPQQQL
Chain of UniProt P52272 (P52272 whole entry, looked up): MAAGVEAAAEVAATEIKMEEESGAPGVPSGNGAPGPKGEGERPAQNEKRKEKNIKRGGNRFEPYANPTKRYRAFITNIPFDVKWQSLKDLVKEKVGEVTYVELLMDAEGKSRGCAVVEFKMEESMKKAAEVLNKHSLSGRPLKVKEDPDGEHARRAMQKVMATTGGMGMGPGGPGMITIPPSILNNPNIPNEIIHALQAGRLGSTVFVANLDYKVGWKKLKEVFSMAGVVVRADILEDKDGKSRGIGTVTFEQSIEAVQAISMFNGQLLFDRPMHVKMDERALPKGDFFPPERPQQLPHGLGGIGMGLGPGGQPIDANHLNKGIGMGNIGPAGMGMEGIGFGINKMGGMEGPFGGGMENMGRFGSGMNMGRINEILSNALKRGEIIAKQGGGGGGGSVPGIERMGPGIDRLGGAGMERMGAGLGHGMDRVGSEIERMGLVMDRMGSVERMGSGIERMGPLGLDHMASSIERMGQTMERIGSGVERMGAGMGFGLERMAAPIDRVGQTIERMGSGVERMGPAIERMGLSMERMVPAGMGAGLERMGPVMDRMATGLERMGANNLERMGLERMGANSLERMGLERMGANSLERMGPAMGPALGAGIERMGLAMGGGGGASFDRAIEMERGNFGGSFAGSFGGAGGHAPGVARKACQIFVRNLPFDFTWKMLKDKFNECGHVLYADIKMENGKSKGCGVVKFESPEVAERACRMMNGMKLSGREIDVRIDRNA
Chain of UniProt Q58FG1 (Q58FG1 whole entry, looked up): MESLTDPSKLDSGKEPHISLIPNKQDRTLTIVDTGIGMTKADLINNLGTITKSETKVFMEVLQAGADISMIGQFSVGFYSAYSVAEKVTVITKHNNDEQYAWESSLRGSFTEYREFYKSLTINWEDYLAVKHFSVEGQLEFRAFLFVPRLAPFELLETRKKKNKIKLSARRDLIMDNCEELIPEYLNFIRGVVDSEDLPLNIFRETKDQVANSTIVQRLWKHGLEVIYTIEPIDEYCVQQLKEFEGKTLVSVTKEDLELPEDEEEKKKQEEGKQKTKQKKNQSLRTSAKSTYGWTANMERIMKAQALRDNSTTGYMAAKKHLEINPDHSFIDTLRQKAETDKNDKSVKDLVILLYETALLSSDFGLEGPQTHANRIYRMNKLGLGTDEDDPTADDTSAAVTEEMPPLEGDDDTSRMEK
Chain of UniProt Q9H0C8 (Q9H0C8 whole entry, looked up): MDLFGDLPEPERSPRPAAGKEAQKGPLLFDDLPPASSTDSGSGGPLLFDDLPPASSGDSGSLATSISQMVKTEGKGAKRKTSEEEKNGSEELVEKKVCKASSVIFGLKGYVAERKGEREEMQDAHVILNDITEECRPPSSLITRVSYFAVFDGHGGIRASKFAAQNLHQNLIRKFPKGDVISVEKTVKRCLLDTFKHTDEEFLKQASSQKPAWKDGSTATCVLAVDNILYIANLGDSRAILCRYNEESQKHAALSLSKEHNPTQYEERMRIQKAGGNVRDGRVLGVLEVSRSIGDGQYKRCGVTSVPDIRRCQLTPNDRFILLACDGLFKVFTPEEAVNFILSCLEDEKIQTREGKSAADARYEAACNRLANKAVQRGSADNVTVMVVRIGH
Chain of UniProt Q9Y6M1 (Q9Y6M1 whole entry, looked up): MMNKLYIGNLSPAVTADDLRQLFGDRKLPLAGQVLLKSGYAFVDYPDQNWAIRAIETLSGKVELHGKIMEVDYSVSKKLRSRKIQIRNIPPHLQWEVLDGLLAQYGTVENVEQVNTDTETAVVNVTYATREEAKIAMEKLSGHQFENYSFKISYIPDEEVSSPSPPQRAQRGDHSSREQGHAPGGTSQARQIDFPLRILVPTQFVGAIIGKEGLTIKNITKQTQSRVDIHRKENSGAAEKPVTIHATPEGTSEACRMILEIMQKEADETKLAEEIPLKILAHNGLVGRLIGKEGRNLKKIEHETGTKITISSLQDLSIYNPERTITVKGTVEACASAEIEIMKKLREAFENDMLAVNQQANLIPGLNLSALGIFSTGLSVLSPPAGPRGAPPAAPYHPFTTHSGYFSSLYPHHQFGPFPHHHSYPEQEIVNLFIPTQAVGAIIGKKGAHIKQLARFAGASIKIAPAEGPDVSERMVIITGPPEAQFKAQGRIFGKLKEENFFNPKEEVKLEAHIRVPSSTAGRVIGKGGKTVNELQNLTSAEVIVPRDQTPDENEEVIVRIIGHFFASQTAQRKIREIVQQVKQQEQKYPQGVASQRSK
Chain of UniProt P04792 (P04792 whole entry, looked up): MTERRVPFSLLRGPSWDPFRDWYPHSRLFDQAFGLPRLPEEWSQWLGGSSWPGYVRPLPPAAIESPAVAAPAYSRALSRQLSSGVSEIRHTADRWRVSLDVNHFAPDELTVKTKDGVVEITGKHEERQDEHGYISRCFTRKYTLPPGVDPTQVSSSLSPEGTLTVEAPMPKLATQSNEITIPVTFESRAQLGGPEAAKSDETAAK
Chain of UniProt P55795 (P55795 whole entry, looked up): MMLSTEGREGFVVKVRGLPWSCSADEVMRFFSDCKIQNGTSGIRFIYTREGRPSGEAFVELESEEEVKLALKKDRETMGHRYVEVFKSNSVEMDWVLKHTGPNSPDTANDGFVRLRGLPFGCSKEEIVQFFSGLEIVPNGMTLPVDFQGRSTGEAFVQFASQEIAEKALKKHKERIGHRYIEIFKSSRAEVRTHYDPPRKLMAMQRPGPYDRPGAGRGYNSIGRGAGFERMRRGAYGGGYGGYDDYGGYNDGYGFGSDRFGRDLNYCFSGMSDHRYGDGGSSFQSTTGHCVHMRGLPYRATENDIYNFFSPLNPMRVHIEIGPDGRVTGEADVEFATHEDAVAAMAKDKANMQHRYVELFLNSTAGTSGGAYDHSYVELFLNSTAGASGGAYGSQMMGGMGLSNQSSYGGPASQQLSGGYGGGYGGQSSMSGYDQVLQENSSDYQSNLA
Chain of UniProt Q9H079 (Q9H079 whole entry, looked up): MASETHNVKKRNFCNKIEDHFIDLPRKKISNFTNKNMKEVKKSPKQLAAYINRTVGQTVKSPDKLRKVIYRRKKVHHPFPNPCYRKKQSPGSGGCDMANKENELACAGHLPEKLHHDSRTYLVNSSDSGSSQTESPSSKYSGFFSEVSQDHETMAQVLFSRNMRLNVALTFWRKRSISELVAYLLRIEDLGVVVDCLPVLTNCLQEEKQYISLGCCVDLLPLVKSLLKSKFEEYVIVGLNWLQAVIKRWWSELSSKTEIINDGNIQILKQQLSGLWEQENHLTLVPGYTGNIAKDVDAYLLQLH
Chain of UniProt P09211 (P09211 whole entry, looked up): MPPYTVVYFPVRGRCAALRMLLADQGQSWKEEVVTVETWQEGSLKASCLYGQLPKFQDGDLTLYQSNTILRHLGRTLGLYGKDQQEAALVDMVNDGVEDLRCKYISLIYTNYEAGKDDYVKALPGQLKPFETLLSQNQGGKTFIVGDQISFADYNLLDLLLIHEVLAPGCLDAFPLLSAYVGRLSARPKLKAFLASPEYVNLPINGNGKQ

log2 fold change, inactive:
HMGB1 (UniProt P09429) 0.098
IGF2BP2 (UniProt Q9Y6M1) 0
GNB1 (UniProt P62873) -0.037
IRAK1 (UniProt P51617) -0.014
GRK6 isoform 2 (UniProt P43250) -0.012
ICAM2 (UniProt P13598) -0.021
IMMT (UniProt C9J406) -0.002
GUSB (UniProt P08236) -0.026
HSPA14 (UniProt Q0VDF9) -0.007
HNRNPH2 (UniProt P55795) -0.054
HDAC6 (UniProt Q9UBN7) -0.047
HSP90AA4P (UniProt Q58FG1) -0.047
KHK isoform 2 (UniProt P50053) -0.053
GTF3C3 (UniProt Q9Y5Q9) 0.011
H4C1 (UniProt P62805) -0.038
HSPB1 (UniProt P04792) -0.001
GNL3 (UniProt Q9BVP2) -0.041
KDM5C (UniProt P41229) 0
GOLGA1 (UniProt Q92805) -0.076
KATNBL1 (UniProt Q9H079) 0.144
HNRNPM (UniProt P52272) -0.05
HEATR3 (UniProt Q7Z4Q2) -0.017
HNRNPUL1 (UniProt Q9BUJ2) -0.022
HDGFL2 isoform 2 (UniProt Q7Z4V5) 0.01
HNRNPLL (UniProt Q8WVV9) 0.004
HDAC3 (UniProt O15379) -0.008
IMPDH1 isoform 6 (UniProt P20839) 0.004
HDHD5 (UniProt Q9BXW7) -0.002
KDM6A (UniProt O15550) -0.009
ILKAP (UniProt Q9H0C8) -0.024
IRF2BPL (UniProt Q9H1B7) 0.006
GSTP1 (UniProt P09211) 0.04
GLUL (UniProt P15104) -0.096
GSE1 (UniProt Q14687) -0.006
GSTCD (UniProt Q8NEC7) -0.027
HMGN4 (UniProt O00479) 0.067

compound: c1cn2cc(-c3ccc4cn[nH]c4c3)nc(Nc3ccc(N4CCOCC4)cc3)c2n1 [entospletinib]; assay: as above
In short: as §1

log2 fold change, inactive:
HMGB1 (UniProt P09429) -0.014
IGF2BP2 (UniProt Q9Y6M1) 0.026
GNB1 (UniProt P62873) 0.054
IRAK1 (UniProt P51617) 0.232
GRK6 isoform 2 (UniProt P43250) -0.123
ICAM2 (UniProt P13598) -0.018
IMMT (UniProt C9J406) -0.172
GUSB (UniProt P08236) -0.029
HSPA14 (UniProt Q0VDF9) -0.009
HNRNPH2 (UniProt P55795) 0.002
HDAC6 (UniProt Q9UBN7) 0.007
HSP90AA4P (UniProt Q58FG1) 0.017
KHK isoform 2 (UniProt P50053) 0.033
GTF3C3 (UniProt Q9Y5Q9) -0.052
H4C1 (UniProt P62805) -0.057
HSPB1 (UniProt P04792) 0.013
GNL3 (UniProt Q9BVP2) 0.018
KDM5C (UniProt P41229) 0.003
GOLGA1 (UniProt Q92805) -0.014
KATNBL1 (UniProt Q9H079) 0.234
HNRNPM (UniProt P52272) 0.015
HEATR3 (UniProt Q7Z4Q2) -0.006
HNRNPUL1 (UniProt Q9BUJ2) -0.02
HDGFL2 isoform 2 (UniProt Q7Z4V5) -0.012
HNRNPLL (UniProt Q8WVV9) 0.034
HDAC3 (UniProt O15379) 0
IMPDH1 isoform 6 (UniProt P20839) 0.023
HDHD5 (UniProt Q9BXW7) -0.059
KDM6A (UniProt O15550) -0.02
ILKAP (UniProt Q9H0C8) -0.001
IRF2BPL (UniProt Q9H1B7) -0.065
GSTP1 (UniProt P09211) -0.001
GLUL (UniProt P15104) 0.116
GSE1 (UniProt Q14687) -0.017
GSTCD (UniProt Q8NEC7) -0.066
HMGN4 (UniProt O00479) 0.163
